gsp antag = qHTS for Antagonists of gsp, the Etiologic Mutation Responsible for Fibrous Dysplasia/McCune-Albright Syndrome: qHTS; Potency, µM (titrated, usually from 76.9 µM), hits mostly inhibitors; AID 624288, 2012; 0.4% of 340,000 active; gsp-mutant cells, cAMP HTRF, 30 min; calls by dose curve; cell line not stated here;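 also: intracellular cAMP measured with PDE inhibitor Ro 20-1724 present during compound exposure; nearly all actives have a fitted effect of over 65% in size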
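Measurement of cellular cAMP by homogeneous time-resolved fluorescence following a 30 min compound exposure at 37C. The PDE inhibitor […] was present throughout; the assay buffer was DPBS with 0.05% BSA and 0.005% Tween 20.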
TSHR antagonist = Antagonists of the Thyroid Stimulating Hormone Receptor: HTS campaign | AID 504810, 2011 | activity change, negative = inhibition, % at 11.5 µM | Thyrotropin receptor (Homo sapiens), P16473 | 0.2% of 330,000 active | TSHR-expressing cells, TSH-stimulated cAMP HTRF, 2 h; hits give low values;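 active = activity change below a set negative limit, meaning inhibition stronger than a set level, cut at about -70% in these data; inconclusive = activity change between two set negative limits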
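Read-out is FRET at 665 nm (cryptate excitation 337 nm) from a cryptate-tagged anti-cAMP antibody, competed by cell cAMP against cAMP-d2. Compounds are tested on freshly harvested TSHR cells challenged with 4nM TSH (EC80) for 2 hours at 37 deg C.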
gsp agonist = qHTS for Agonist of gsp, the Etiologic Mutation Responsible for Fibrous Dysplasia/McCune-Albright Syndrome: qHTS. gsp mutant cells, cAMP HTRF, 30 min. 0.13% of 340,000 active. Potency, µM (doses to about 76.9 µM), hits mostly activators; active = well fitted activation curve with a large enough effect; inconclusive = small, poorly fitted or top-dose-only effect, or another doubt; inactive = no such curve, though single readings can be large or run the other way; cell line not stated here;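 also: phosphodiesterase inhibitor Ro 20-1724 added with compounds to block cAMP breakdown; nearly all actives have a fitted effect of over 60% in size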
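Cells in DMEM/10% FBS with G418 were pretreated with compounds in DMSO plus […] (300 uM stock) for 30 min at 37C. cAMP was measured by HTRF (cAMP-d2 plus anti-cAMP antibody-K) after 30 min at room temperature.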
RXFP1 antagonist = qHTS Assay for Antagonists of the Relaxin Receptor RXFP1 | activity change, negative = inhibition, % at 57.5 µM | Relaxin receptor 1 (Homo sapiens), Q9HBX9 | HEK293-RXFP1, relaxin-stimulated cAMP HTRF, 30 min; hits give low values | 0.59% of 350,000 active;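 active = activity change of -60% or lower, but not beyond a set lower limit; inconclusive = change between -60% and -40%, or beyond the set limit; inactive = change above -40%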
Target sequence (Q9HBX9 whole entry, looked up): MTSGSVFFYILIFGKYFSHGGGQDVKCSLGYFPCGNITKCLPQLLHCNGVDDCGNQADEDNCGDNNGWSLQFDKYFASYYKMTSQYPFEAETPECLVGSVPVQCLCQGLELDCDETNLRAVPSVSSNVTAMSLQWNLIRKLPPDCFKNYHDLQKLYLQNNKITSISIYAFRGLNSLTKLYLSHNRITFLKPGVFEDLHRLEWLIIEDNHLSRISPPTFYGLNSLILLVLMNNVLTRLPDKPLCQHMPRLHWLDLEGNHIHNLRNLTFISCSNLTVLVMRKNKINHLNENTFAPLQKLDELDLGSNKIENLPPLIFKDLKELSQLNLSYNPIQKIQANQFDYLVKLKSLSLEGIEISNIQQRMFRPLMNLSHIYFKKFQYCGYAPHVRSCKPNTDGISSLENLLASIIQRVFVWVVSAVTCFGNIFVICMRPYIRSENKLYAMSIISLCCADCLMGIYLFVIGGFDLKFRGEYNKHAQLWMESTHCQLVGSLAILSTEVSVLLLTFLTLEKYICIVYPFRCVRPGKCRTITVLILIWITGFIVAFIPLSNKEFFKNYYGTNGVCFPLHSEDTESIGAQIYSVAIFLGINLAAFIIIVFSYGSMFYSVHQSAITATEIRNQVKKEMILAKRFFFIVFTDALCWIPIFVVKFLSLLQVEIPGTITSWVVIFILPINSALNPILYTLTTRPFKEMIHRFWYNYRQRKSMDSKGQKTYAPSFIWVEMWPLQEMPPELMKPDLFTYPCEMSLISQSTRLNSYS
RXFP1 ag = qHTS Assay for Agonists of the Relaxin Receptor RXFP1; HEK293T-RXFP1 cAMP TR-FRET, 30 min; response scale: percent of porcine relaxin response, buffer zero; Potency, µM (top dose mostly 57.5 µM), hits mostly activators; 0.3% of 370,000 active; AID 2676, 2010; active = well fitted activation curve with a large enough effect; inconclusive = small, poorly fitted or top-dose-only effect; also: nearly all actives have a fitted effect of over 60% in size
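HEK293T cells stably expressing RXFP1 were pretreated with the PDE4 inhibitor Ro 20174, exposed to compounds for 30 min at 37C, lysed, and cAMP was read by TR-FRET. Data normalized to buffer (basal) and 29 nM porcine relaxin (100%).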
Of the large screens only hits and unclear results are named; the others gave an inactive call. The list is not random: actives were taken first. Their share in the collection is about 1%.

N#Cc1c(Cl)nsc1NC(=O)c1ccccc1	gsp antag 32µM
COc1ccc(NC(=O)CCCc2nnc3n(C)c(=O)c4sccc4n23)cc1	gsp agonist inconclusive, RXFP1 ag 16µM
Cc1noc(NS(=O)(=O)c2ccc(NC(=O)CSc3n[nH]c(-c4ccccc4)n3)cc2)c1C	none
O=c1cc(C(F)(F)F)nc(SC/C=C/c2ccccc2)[nH]1	gsp antag inconclusive, TSHR antagonist inconclusive, RXFP1 antagonist -78
Cc1cc(C)n(-c2cc(C(C)(C)C)nc3c(-c4ccccc4)cnn23)n1	RXFP1 antagonist -80
O=C(CSc1nnc2ccccn12)N1CCc2ccccc2C1	gsp agonist inconclusive
Cc1cc(OC(C)C(=O)N2CCC(c3nc4ccccc4o3)CC2)ccc1Cl (stereo not drawn)	RXFP1 antagonist -62 (no result: gsp antag, TSHR antagonist, gsp agonist)
CCc1ccc2oc(=O)cc(CN3CCN(c4ccc(F)cc4)CC3)c2c1	none
O=C(CCS(=O)(=O)c1nc(-c2cccs2)cc(C(F)(F)F)n1)Nc1ccc(Br)cc1	RXFP1 antagonist -108 (no result: gsp antag, TSHR antagonist, gsp agonist)
Cc1nc(C)c(-c2ccc(SCC(=O)Nc3cccc(C)c3C)nn2)s1	none (no result: gsp antag, TSHR antagonist, gsp agonist)
CCOc1ccc(N2CC(c3nc4ccccc4n3CCCOc3ccc(OC)cc3)CC2=O)cc1 (stereo not drawn)	none (no result: gsp antag, TSHR antagonist, gsp agonist)
CCOc1cc(/C=C2\SC(=S)N(NS(=O)(=O)c3ccccc3)C2=O)ccc1O	gsp antag 25µM
O=C(O)c1ccc(Cn2c(SCc3cc(=O)n4cc(Br)ccc4n3)nc3ccsc3c2=O)cc1	RXFP1 ag 16µM (no result: gsp antag, gsp agonist, RXFP1 antagonist)
O=C(CS(=O)(=O)c1cccc2nsnc12)N1CCN(c2ccccc2F)CC1	none (no result: gsp antag, TSHR antagonist, gsp agonist)
CCOC(=O)c1c(C)n(-c2ccccc2)c2ccc(OC(=O)c3ccccc3NC(=O)C(C)C)cc12	none (no result: gsp antag, TSHR antagonist, gsp agonist)
Cc1ccc(/C=N/NC(=O)C(C)Oc2ccccc2[N+](=O)[O-])s1 (stereo not drawn)	gsp antag 11µM (no result: RXFP1 antagonist)
N#C/C(=C/c1ccc(Sc2nc3ccccc3[nH]2)o1)c1cccc(F)c1	gsp antag 35µM, TSHR antagonist inconclusive
CCOc1ccc(NC(=O)C2CCN(c3nc4ccccc4[nH]3)CC2)cc1	none (no result: gsp antag, TSHR antagonist, gsp agonist)
COc1cc(C2c3c(oc4ccccc4c3=O)C(=O)N2c2ccc(C)cn2)ccc1O (stereo not drawn)	none
COc1ccc2c(Sc3ccc(Cl)cc3)c(C(=O)NCCCN3CCCCC3)[nH]c2c1	RXFP1 antagonist inconclusive (no result: gsp antag, TSHR antagonist, gsp agonist)
Cc1cc(C(=O)CSc2nnc(-c3ccccc3)n2Cc2ccc3c(c2)OCO3)c(C)n1C	none
CCOc1cc(CNCCO)cc(Br)c1OCc1ccc(Cl)cc1Cl	TSHR antagonist inconclusive, RXFP1 antagonist -92
COc1ccc2c(c1)c(=O)c(C(=O)c1ccc(F)cc1)cn2CC(=O)Nc1ccc2c(c1)OCO2	none (no result: gsp antag, TSHR antagonist, gsp agonist, RXFP1 antagonist)
O=C(CN1C(=O)c2cccc3cccc(c23)C1=O)NCCN1CCOCC1	gsp agonist inconclusive, RXFP1 ag 14µM
CC1CCN(C(=O)c2ccc3c(c2)N(Cc2ccccc2)C(=O)c2ccccc2S3(=O)=O)CC1	none (no result: gsp antag, TSHR antagonist, gsp agonist)
Cc1noc(NS(=O)(=O)c2ccc(NC(=O)c3ccc(N4C(=O)c5ccccc5C4=O)cc3)cc2)c1C	none
O=C(Nc1cccc(C(=O)OCc2cc(=O)n3c4c(sc3n2)CCCC4)c1)c1ccccc1	none (no result: gsp antag, TSHR antagonist, gsp agonist)
O=C(O)CNS(=O)(=O)c1ccc2c(c1)C(=O)c1cc(S(=O)(=O)NCC(=O)O)ccc1-2	gsp agonist 13µM
O=C(O)CCCCCN1C(=O)/C(=C\c2cn(-c3ccccc3)nc2-c2cccs2)SC1=S	gsp antag 35µM
COc1cccc(CN2C(=O)c3ccccc3Sc3ccc(C(=O)N(C)Cc4ccccc4)cc32)c1	none (no result: gsp antag, TSHR antagonist, gsp agonist, RXFP1 antagonist)
CC1(C(=O)NC2CCCCC2)Cc2ccccc2C(=O)N1Cc1ccc(Cl)cc1 (stereo not drawn)	none (no result: gsp antag, TSHR antagonist, gsp agonist)
O=C(NCCS(=O)(=O)N1CCN(c2ccccc2)CC1)C1CC(=O)N(c2ccc(F)cc2)C1 (stereo not drawn)	none
COc1ccccc1NC(=O)NC1(C(=O)N2CCCCC2)CCCCC1	TSHR antagonist -75
CCOc1ccc(/C=N/NC(=O)c2cc3ccccc3cc2OC)cc1	gsp antag 28µM
Cc1ccc(C)c(N2CCN(C(=O)c3cc4c(=O)oc5ccccc5c4s3)CC2)c1	none (no result: gsp antag, TSHR antagonist, gsp agonist, RXFP1 antagonist)
CCCC(=O)N(C1CC(C)C(C#N)(C#N)C1(C#N)C#N)N(C)C (stereo not drawn)	TSHR antagonist inconclusive, RXFP1 antagonist -85
CCOc1cc(N2CCOCC2)c(OCC)cc1NC(=O)c1cccc(S(=O)(=O)N2CCOCC2)c1	TSHR antagonist -88 (no result: RXFP1 ag)
Cc1ccc(CN(C)c2nc(-c3cccnc3)nc3ccccc23)o1	none
CCOC(=O)c1c(/N=C/N(C)C)sc(/C=N/Nc2ccccc2)c1-c1ccc(Cl)cc1	gsp agonist 13µM
COc1ccccc1OCC1CNC(=O)O1 (stereo not drawn)	none (no result: gsp antag, TSHR antagonist, gsp agonist, RXFP1 ag)
CCOc1ccccc1NC(=O)c1nc(S(=O)(=O)Cc2cccc(C)c2)ncc1Cl	TSHR antagonist -83, gsp agonist inconclusive
CC1SCC(=NOCc2ccccc2)CS1 (stereo not drawn)	TSHR antagonist -70
O=C(NCCS(=O)(=O)N1CCN(c2ccccc2)CC1)C1CC(=O)N(c2ccccc2)C1 (stereo not drawn)	TSHR antagonist -135, gsp agonist inconclusive
COc1ccc(CC(=O)Nc2ccc(S(=O)(=O)Nc3onc(C)c3C)cc2)cc1OC	RXFP1 antagonist -113
COc1ccc(/C=C2\SC(=S)N(NS(=O)(=O)c3ccccc3)C2=O)c(OC)c1	gsp antag inconclusive, RXFP1 antagonist -68
CCOc1cc(/C=N/NC(=O)c2ccccc2-n2cccc2)ccc1O	none
CCC(=O)Nc1ccc(N2CCN(C(=O)c3cccs3)CC2)cc1	none
CCCCN(CC)CCCNC(=O)c1ccc2c(c1)N(Cc1ccc(C)cc1)C(=O)c1ccccc1S2	RXFP1 antagonist -66 (no result: gsp antag, TSHR antagonist, gsp agonist)
COc1ccc(CNC(=O)Cn2c(=O)oc3cc(S(=O)(=O)NCc4ccccc4)ccc32)cc1	none (no result: gsp antag, TSHR antagonist, gsp agonist)
N#C/C(=C/c1ccc(Sc2nc3ccccc3[nH]2)o1)c1cccc(Br)c1	none
COc1ccccc1CNS(=O)(=O)c1cc(-c2cc(C)no2)ccc1C(C)C	TSHR antagonist -80
CCc1nnc(NC(=O)c2nc(S(=O)(=O)Cc3ccc(C)cc3)ncc2Cl)s1	gsp antag 28µM

Screens deposited in PubChem BioAssay by National Center for Advancing Translational Sciences (NCATS).
